aDG glyco act: alpha-DG glycosylation activation | Pro5-aDG cells, alpha-DG glycosylation AlphaScreen (IIH6); 0% Pro5, 100% B10-LARGE cell signal | 0.22% of 360,000 active | activation, % at 10 µM | AID 624168;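 active = activation of at least 8% versus controls, or a plate z-score of at least 8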;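 also: Pro5 are CHO cells carrying HIG-tagged alpha-DG that lacks glycosylation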
ADAM17 inh: inhibitors of human ADAM17. P78536. recombinant ADAM17, EDANS/DABCYL FRET peptide cleavage. inhibition, % at 6.95 µM. 0.83% of 370,000 active;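 active = inhibition above the mean of compounds lying between control limits plus 3 SD, set per campaign, cut at about 8.5% in these data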;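 also: 0% = DMSO-only wells as the low control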
GRIN3A LBD mod: NR3A (human) ligand-binding domain modulation; NR3A LBD differential scanning fluorimetry, Tm shift; 0% = protein alone, 100% = glycine-bound protein; Tm shift relative to glycine control, % at 25 µM; 2.5% of 340,000 active;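 active = melting temperature shift of at least 10% of the positive control shift, at one fixed dose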
FAS TE block: FAS thioesterase (human) inhibition; P49327; recombinant FAS-TE, OMFH fluorogenic substrate, fluorescence endpoint; inhibition, % at 15 µM; 0.67% of 360,000 active; AID 602261;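 active = compounds whose normalised, plate-corrected inhibition of enzyme fluorescence in the single-dose primary screen is 50% or more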;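 also: 0% = DMSO with enzyme and 100% = substrate without enzyme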
ADAM10 inh: ADAM10 inhibition, QFRET primary screen. recombinant ADAM10, EDANS/DABCYL FRET peptide cleavage, 3 h. 0.62% of 370,000 active. inhibition, % at 7 µM. AID 720582;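 active = inhibition above a per-campaign cutoff equal to the mean of compounds falling between control-based bounds plus 3 SD, cut at about 20% in these data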;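 also: 0% = DMSO wells while the 100% control is not disclosed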
aDG glyco conf: alpha-DG glycosylation activation, confirmation | activation, % at 10 µM (by protocol) | Pro5-aDG cells, IIH6 AlphaLISA; scaled to LARGE-overexpressing B10 cells as 100% | 17% of 600 active | shares compounds with aDG glyco act;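 active = activation of at least 7% in one or more replicates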;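 also: cells exposed to compound for two days before detection; 0% = DMSO-treated Pro5 cells and 100% = DMSO-treated B10-LARGE cells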
The depositor's hits bear a star; . = not tested or not shown. A selection: hits, their analogues and other compounds. The true share with any hit is near 4%.

SMILES	aDG glyco act	ADAM17 inh	GRIN3A LBD mod	FAS TE block	ADAM10 inh	aDG glyco conf
CCCCc1nc2cc(C(=O)NCc3cn(C)nc3C)ccc2o1	0.7	-2.8	-0.5	-3.2	-11.1	.
O=C(CN1C2=NCCCN2c2ccccc21)c1ccc([N+](=O)[O-])cc1	7.5*	5.4	3.9	-4.8	7.8	1.2
Cc1nnc(SCc2ccccn2)n(N)c1=O	3.5*	-2.3	0.8	-6.3	2.9	0.0
COc1cccc(/C(O)=C/C(=O)C(=O)Nc2ccc(S(=O)(=O)NC(C)=O)cc2)c1	0.2	1.5	-0.2	-9.2	4.7	.
Cc1ccc(C)c(Cn2nnc3c(=O)[nH]c(C4CCCN(C(=O)CC(C)C)C4)nc32)c1 (stereo not given)	-0.1	.	-1.9	-4.2	.	.
CN(Cc1ccccc1)C(=O)c1ccc(NC(=O)Cc2ccc(NC(=O)C3CCN(C(=O)C4CC4)CC3)cc2)cc1	.	1.4	.	.	-3.8	.
CCNC(=O)N(CC)C[C@H]1N[C@@](C)(C(=O)OC)[C@H]2C(=O)N(Cc3ccccc3)C(=O)[C@@H]12	7.1*	-2.8	0.3	-9.0	-13.3	-0.8
COc1ccc(C(=O)OCC(=O)N2CCC(C)CC2)cc1S(=O)(=O)N1CCOCC1	0.0	-1.6	-1.9	-5.4	-10.4	.
C[C@H](CO)N1C[C@H](C)[C@@H](CN(C)C(=O)Nc2ccc(C(F)(F)F)cc2)Oc2c(NC(=O)NC3CCCCC3)cccc2C1=O	0.2	4.7	1.4	47.0	8.6	.
O=C1C2CCC(C2)C1CN1CCOCC1 (stereo not given)	12.6*	4.2	-0.2	-7.4	-1.1	-0.8
COc1ccccc1CCNCc1ccc(OC)c(OCc2ccccc2)c1	5.6*	-4.6	0.3	-10.8	-2.6	1.7
O=C1c2ccccc2C(Nc2ccc(S(=O)(=O)N3CCOCC3)cc2)N1c1cccnc1 (stereo not given)	10.2*	-2.4	1.5	-6.2	-10.0	0.0
CCCCc1ccc(NC(=O)N2CCN(c3cc(C)nc4ccccc34)CC2)c(C)c1	3.3*	.	-1.8	2.8	.	4.2
CCOc1ccc(C(=O)Nc2nc3ccccc3[nH]2)cc1OCC	7.9*	1.7	-0.5	-9.6	-7.1	1.1
Cc1ccc2nc(-c3ccc(F)cc3)c(CC3CCCCC3)n2c1	8.8*	-10.4	.	14.8	-51.8	-0.5
CCCC(=O)Nc1nc2ccc(OC)cc2s1	0.0	1.0	0.1	-3.1	3.0	.
Cn1c(SCc2cccc([N+](=O)[O-])c2)nc2ccccc2c1=O	2.6*	0.5	-1.6	42.6	4.4	0.2
Cc1c(C(=O)NCc2cccc(Cl)c2)sc(=O)n1Cc1cccc(F)c1	6.8*	1.1	.	29.4	2.4	0.3
CC(C)C[C@H]1COCCS(=O)(=O)N1Cc1ccccc1F	6.1*	-0.6	-1.6	-1.5	-1.6	-0.4
NC(=O)c1ccccc1NS(=O)(=O)c1cccs1	1.1	-4.3	0.8	-6.3	5.5	.
COc1cccc(/C=N/n2c(N)c(S(=O)(=O)c3cccs3)c3nc4ccccc4nc32)c1	-0.2	-2.9	1.1	16.0	-4.3	.
CC(C)OCCCN(C)C1CCN(S(=O)(=O)c2ccc(-c3cc(C(F)(F)F)no3)s2)CC1	3.8*	-1.1	-0.7	3.9	-2.5	0.9
CC1CCCCC1NC(=O)Cc1ccc(S(=O)(=O)N2CCOCC2)s1 (stereo not given)	6.0*	-4.6	4.5	0.2	-8.0	-0.8
CCN(CC)CCCN(C(=O)c1ccccc1F)c1nc(-c2ccc(OC)cc2)cs1	4.0*	0.6	-0.8	2.0	-3.0	1.9
CN(CC(=O)Nc1cccc(Cl)c1)S(=O)(=O)c1ccc2[nH]c(=O)oc2c1	5.7*	4.2	5.7	-10.1	7.7	-0.7
COc1ccc(OC)c(NC(=O)N[C@@H](Cc2ccccc2)C(=O)O)c1	5.9*	-3.3	1.3	-5.9	0.6	0.3
COc1ccc(NC(=O)Nc2ccc3c(c2)N(C)C(=O)CS3)cc1OC	-0.2	-3.1	8.5	2.8	-11.4	.
CN1C(=O)N(CC(=O)Nc2cccc(S(=O)(=O)N(C)c3ccccc3)c2)C(=O)C12CCCCC2	0.0	4.2	0.4	6.8	7.2	.
CCOc1ccc(N2CC(C(=O)Nc3ccc(S(=O)(=O)N4CCCCC4)cc3)CC2=O)cc1 (stereo not given)	0.0	-1.1	-3.3	9.7	-1.9	.
